Shiga toxin inh = Shiga toxin inhibition; Vero cells, Shiga toxin protein synthesis inhibition reporter; inhibition, % at 38.7 µM; 9.2% of 290,000 active; AID 2315; in the data active means inhibition mostly above about 28%, no sharp cut-off; inactive means mostly below about 43%; further: 0% is about no effect
FBPA Giardia inh = Giardia lamblia aldolase inhibition. A8B2U2. purified Giardia FBPA. Potency, µM (titrated, usually from 59.6 µM), for inactives: at the highest dose activity, negative = inhibition, most hits filed as inhibitors. 0.71% of 290,000 active. AID 2451; further: potency means the concentration at half of the fitted maximal effect; on the % scale 0 is the no-effect control and ±100 the full control effect; nearly all actives have a fitted effect of over 55% in size
Target sequence (A8B2U2 whole entry, looked up): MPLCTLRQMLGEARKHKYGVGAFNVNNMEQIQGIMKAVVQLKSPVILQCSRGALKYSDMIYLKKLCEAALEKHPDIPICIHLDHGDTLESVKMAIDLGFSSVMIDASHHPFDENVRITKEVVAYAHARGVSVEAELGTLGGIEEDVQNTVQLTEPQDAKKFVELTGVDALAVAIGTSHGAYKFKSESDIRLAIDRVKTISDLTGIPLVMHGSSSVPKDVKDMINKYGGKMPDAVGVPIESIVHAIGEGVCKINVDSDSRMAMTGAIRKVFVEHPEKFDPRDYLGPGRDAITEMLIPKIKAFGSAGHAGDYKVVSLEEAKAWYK
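40 nM FBPA preincubated 10 min at RT with compound (up to 57.5 uM final), then substrate plus GAPDH/TPI/NAD/arsenate coupling and diaphorase/resazurin added. Fluorescence read after 20 min at RT, 525/598 nm.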
Pf growth 96h = inhibits malaria parasite growth, 96 h; Potency, µM (doses to about 28.7 µM), without a hit: top-dose activity change, negative = inhibition, hits mostly inhibitors; AID 504834; 6.9% of 320,000 active; P. falciparum luciferase reporter growth, 96 h; further: potency means the concentration at half of the fitted maximal effect; on the % scale 0 is the no-effect control and ±100 the full control effect
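Compounds incubated with erythrocytes infected by luciferase-expressing P. falciparum (2% hematocrit, 0.05% parasitemia final) for 96 hours, 37 C in 5% CO2. Growth inhibition scored as decreased luciferase luminescence.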
CHX counter = counter-screen hit for Shiga toxin inhibitors, cycloheximide | 12% of 300,000 active | max response, % | cell reporter, cycloheximide protein synthesis inhibition counterscreen | AID 2314; in the data active means max response mostly above about 13%, no sharp cut-off; inactive means mostly below about 14%; further: read at 38.3 µM for the half of the compounds with a filed dose; 0% is about no effect
NS1 function inh = blocks influenza NS1 protein function; Potency, µM (highest dose often 46.1 µM), for the others: at the top dose activity, positive = more growth; 0.4% of 270,000 active; calls by dose curve; further: potency means the concentration at half of the fitted maximal effect; actives are rising curves; nearly all actives have a fitted effect of over 50% in size
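S. cerevisiae expressing influenza A NS1, grown in glucose, washed, then diluted 1:100 into pH 6.0 -URA galactose medium with 23 nl compound. Growth recovery read as OD600; NS1-free strain serves as control.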
Pf growth 48h = P. falciparum growth inhibition at 48 hours (one generation). P. falciparum luciferase growth in erythrocytes, 48 h. 5.9% of 310,000 active. Potency, µM (series often up to 28.7 µM), for inactives: top-dose activity change, negative = inhibition, most hits filed as inhibitors; further: potency means the concentration at half of the fitted maximal effect; on the % scale 0 is the no-effect control and ±100 the full control effect
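A one-generation exposure of luciferase-tagged malaria parasites in RPMI 1640/Albumax erythrocyte culture, 37 C and 5% CO2. Inhibition is inferred from decreased luminescence after adding detection reagent.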
Starred values were filed as active, the others as inactive; i = inactive; ? = inconclusive; . = not tested or not shown; [ ] = dose if it differs, or a comment. Most compounds without a hit are left out; they make up all but 21% or so of the library. Unless noted, the call rests on the fitted dose curve; in most records, active means well fitted curve in the direction sought with a large enough effect; inconclusive means small, poorly fitted or top-dose-only effect, or another doubt; inactive means no such curve, though single readings can be large; an effect the other way counts as inactive or inconclusive.

SMILES	Shiga toxin inh	FBPA Giardia inh	Pf growth 96h	CHX counter	NS1 function inh	Pf growth 48h
Cc1ccccc1CC(=O)Nc1ccc2c(c1)CCC2	8.9	1.1%	0.0%	12.6	-7.9%	4.6%
CC1CC(C)CN(S(=O)(=O)c2ccc(C(=O)Nc3sccc3C(N)=O)cc2)C1 (stereo not given)	-2.2	-2.9%	?	-1.1	2.8%	?
COc1ccc(C(=O)O)cc1NC(=S)NC(=O)/C=C/c1ccc(C(C)C)cc1	26.3	3.9%	-9.0%	8.4	2.8%	11.5%[0.00184 µM]
COc1cccc(NC(=O)CNCc2ccccc2)c1	62.3*	?	16.5%	28.5*	-3.9%	32.7%
N#CCc1ccc(NC(=O)Nc2cccc3ccccc23)cc1	22.2	-6.4%	28.4%	16.0*	2.4%	24.7%
COc1ccc(N2CCN(C(=O)c3cc4c(C)nc5ccccc5c4o3)CC2)cc1	-1.0	-2.1%	0.828µM*	-2.7	-18.9%	2.1%
O=C(Nc1ccc(Cl)cc1)Nc1nnc(CSCc2ccccc2)s1	-1.1	2.2%	-5.0%	-4.8	6.0%	?
O=C(C1CCCN(Cc2ccc([N+](=O)[O-])cc2)C1)N1CCCCC1 (stereo not given)	-3.3	?	-14.2%	-4.2	-4.8%	7.3%
OCCNc1nc(Nc2ccc(Br)cc2)nc2ccccc12	19.6	-17.5%	?	12.5	.	0.928µM*
O=C(NC1CCCCC1)c1cc(-c2ccccc2O)on1	109.3*	4.0%	103.2%	27.2*	0.0%	-37.8%
COCCNc1ccc(N2C(=O)CCCC2=O)cc1[N+](=O)[O-]	-20.4	8.3%	28.8%	-8.6	-2.4%	-5.2%
Cc1ncc([N+](=O)[O-])n1CCOC(N)=O	-3.9	6.1%	44.1%	-1.9	2.6%	5.8%
COc1cc(/C=N/NC(=O)c2ccc(O)cc2)ccc1OCC(=O)Nc1cccc([N+](=O)[O-])c1	11.0	12.5%	10.4µM*	6.9	-3.7%	22.5%
CCOc1ccccc1NC(=O)Nc1ccon1	0.7	-4.8%	108.6%	0.6	-8.3%	15.3%
OCc1ccccc1OCCCOc1cccc2cccnc12	53.2*	-3.6%	?	26.3*	-35.8%	22.3%
COc1ccc(CNC(=O)c2ccc(Cl)c(NC3=NC4CS(=O)(=O)CC4S3)c2)cc1 (stereo not given)	2.0	-1.1%	-22.3%	-2.0	2.2%	4.8%
COc1cc(C2C(C(C)=O)=C(O)C(=O)N2c2ccc(Br)cn2)ccc1O (stereo not given)	-6.9	-8.4%	?	-1.1	26.2%	20.9%
COC(=O)C1=C(C)N(C)C(C)=C(C(=O)OC)C1c1ccc(Cl)cc1	-11.8	4.0%	10.4µM*	-2.1	-12.4%	?
CCOCCCNC(=O)CN1C(=O)COc2ccc(S(=O)(=O)N3CCC(C)CC3)cc21	-4.9	.	57.7%	-7.9	12.7%	15.2%
c1cncc(-c2nc3ccccc3s2)c1	111.5*	0.5%	129.7%	39.0*	0.2%	64.0%
CCc1nnc(NC(=O)C2CCCO2)s1 (stereo not given)	27.5	-4.6%	-4.1%	17.2*	2.2%	44.6%
CN(C)/C=C/C(=O)c1cnc(-c2ccccc2Cl)s1	87.1*	-0.1%	121.4%	45.3*	9.3%	247.0%
O=c1c(-c2ccc(Cl)cc2)nc2cnc(N3CCOCC3)nc2n1C1CC1	.	-0.2%	.	.	.	.
Brc1ccc(OCCOc2cccc3cccnc23)cc1	14.5	-4.6%	17.7%	-3.3	2.7%	1.7%
CC(=O)Nc1ccc(NC(=O)c2ccccc2Nc2ccccc2)cc1	2.8	1.1%	2.4%	-2.1	-10.1%	-24.4%
SMILES	Shiga toxin inh	FBPA Giardia inh	Pf growth 96h	CHX counter	NS1 function inh	Pf growth 48h
Cc1ccc(CNC(=O)CN2C(=O)c3ccccc3S2(=O)=O)cc1	-10.5	14.2%	?	-2.0	-2.0%	3.4%
CN(C)/C=N/NC(=O)C1Cc2c(ccc3ccccc23)O1 (stereo not given)	-3.9	3.1%	43.6%	-2.5	3.4%	?
Oc1cccc(Nc2nc(O)c(/C=C3\C=Nc4ccccc43)s2)c1	93.5*	-12.5%	-16.3%	51.6*	9.8%	30.2%
COC(=O)c1cc(-c2ccc(S(=O)(=O)N3CCCCC3)cc2)c(C(F)(F)F)s1	19.6	1.3%	?	9.3	7.8%	11.7µM*
CCOc1ccc(C(=O)NC(=S)N(Cc2ccccc2)Cc2ccccc2)cc1	-11.6	6.3%	2.62µM*	10.0	0.2%	?
COCCCNC(=S)NC(=O)c1ccc(C)cc1	123.0*	2.6%	2.8%	77.7*	11.7%	197.1%
CCN(CC)CCNC(=O)C1CCC(=O)N(c2ccc(OC)cc2)C1c1ccc(F)cc1 (stereo not given)	-3.1	-5.4%	57.5%	-4.5	0.6%	7.1%
Cc1cc(OCC(=O)N(Cc2ccccc2)C2CCS(=O)(=O)C2)ccc1Cl (stereo not given)	-3.7	.	?	-2.6	0.7%	2.0%
O=C(NCCOc1ccc(F)cc1)C1CCC(=O)N(CCN2CCOCC2)C1 (stereo not given)	-22.1	.	?	-4.2	7.2%	10.9%
COCCn1c(N)c(C(=S)NC(=O)c2cccs2)c(=O)[nH]c1=O	32.6	-14.6%	12.5%	1.0	0.1%	-6.3%
CCOC(=O)C(C)n1cnc2c(oc3ccccc32)c1=O (stereo not given)	44.6	-0.3%	?	26.7	?	7.0%
CC1=CC2=NC(=O)/C(=C/c3cccs3)C(=N)N2O1	-13.9	-2.4%	23.3%	-0.9	-4.6%	20.5%
CCCCOC(=O)NS(=O)(=O)c1sc(CC(C)C)cc1-c1ccc(Cn2c(CC)nc3c(C)cc(C)nc32)cc1	.	-2.3%	?	.	?	14.7µM*
COc1ccc2nc(NC(=O)c3ccc(F)cc3)sc2c1	.	-1.5%	?	26.8*	-11.1%	78.8%
O=S(=O)(c1ccccc1)N1CCC2(CCCN(c3ccccn3)C2)CC1	.	-2.6%	.	.	.	.
COc1ccc(OC)c(NC(=O)Nc2cnccn2)c1	46.2	1.7%	?	15.9*	-12.2%	55.9%
C=CCN(C(=O)CSC1=NC(=O)CN1C(C)=O)c1nc(C)c(-c2ccccc2)s1	49.6	-1.8%	198.7%	29.7*	3.6%	0.0%
O=C(CSc1n[nH]c(=O)n1C1CC1)c1ccc(F)cc1	17.5	-2.0%	42.9%	13.5*	-1.9%	31.3%
Cc1cccc2sc(N(CCCN(C)C)C(=O)c3cc4ccccc4oc3=O)nc12	11.8	-5.1%	?	13.4	-0.5%	-21.1%
CCCCC(=O)NNC(=S)NC(=O)c1ccc([N+](=O)[O-])cc1	-16.5	?	?	-0.7	.	-21.9%
CC(=O)N(C)c1ccc(N=Nc2c(C)[nH]n(C(N)=S)c2=O)cc1	49.5*	16.1%	43.1%	39.3*	.	-3.2%
CC(=O)Cc1nsc(NC(=O)c2ccc(Br)o2)n1	32.0	1.0%	?	-3.3	-3.5%	27.2%
COc1ccc(CCN2C(=O)CSC2=Nc2ccc(C)cc2C)cc1OC	-1.0	-5.5%	?	-0.6	-8.2%	2.62µM*
CC(C)c1ccc(/C=C/C(=O)NC2=NCCS2)cc1	43.6*	0.3%	1.7%	43.7*	-87.1%	-66.6%
C=CCNC(=O)/C(C#N)=C/c1ccc2c(c1)OCCO2	85.3*	10.1%	-5.0%	39.5*	.	18.2%

Bioassay records as filed in PubChem BioAssay.
